Compound activity (PubChem)
The list is not random: actives were taken first. Their share in the collection is about 0.87%.
TDP1 block – qHTS Assay for Inhibitors of Tyrosyl-DNA Phosphodiesterase (TDP1) | Tyrosyl-DNA phosphodiesterase 1 (Homo sapiens), Q9NUW8 | recombinant TDP1, AlphaScreen DNA substrate cleavage | Potency, µM (series often up to 130 µM), inactives show at the highest dose activity change, negative = inhibition, usual class: inhibitors | 350,000 tested, 0.28% active | AID 485290, 2010; further: nearly all actives have a fitted effect of over 40% in size
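AlphaScreen read-out: signal falls as enzyme removes the 3' tyrosine-FITC from a 5'-biotinylated DNA oligo (15 nM, 5 min, RT). Enzyme was E. coli-made recombinant Tdp1 at 1 nM, exposed to compound for 15 min beforehand; beads 10 ug/ml, 10 min.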
APEX1 inh – qHTS Assay for Inhibitors of the Human Apurinic/apyrimidinic Endonuclease 1 (APE1); DNA repair nuclease/redox regulator APEX1 (Homo sapiens), P27695; recombinant APE1, TAMRA/BHQ-2 abasic DNA cleavage fluorescence; Potency, µM (doses to about 65.8 µM), for inactives: top-dose activity change, negative = inhibition, most hits filed as inhibitors; 350,000 tested, 0.35% active;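 further: plate controls were vehicle for no effect and reference inhibitor for full effect; nearly all actives have a fitted effect of over 55% in size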
Target sequence (P27695 whole entry, looked up): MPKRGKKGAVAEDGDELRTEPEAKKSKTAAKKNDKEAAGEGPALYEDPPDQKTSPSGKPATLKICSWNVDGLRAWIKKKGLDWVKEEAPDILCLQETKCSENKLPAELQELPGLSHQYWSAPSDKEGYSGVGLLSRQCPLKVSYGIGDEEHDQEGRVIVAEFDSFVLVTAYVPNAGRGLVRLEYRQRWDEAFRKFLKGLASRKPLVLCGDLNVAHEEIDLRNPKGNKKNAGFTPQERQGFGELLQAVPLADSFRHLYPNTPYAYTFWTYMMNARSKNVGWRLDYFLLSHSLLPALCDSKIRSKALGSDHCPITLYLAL
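Kinetic fluorescence read (525 ex/598 em nm, three reads 60 s apart) of AP-site incision; signal = third minus first read. Enzyme 0.75 nM, dual-labelled THF duplex 50 nM, compound preincubation 15 min RT.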
KAT2A inh – qHTS Assay for Inhibitors of GCN5L2. 390,000 tested, 0.21% active. Histone acetyltransferase KAT2A (Homo sapiens), Q92830. AID 504327, 2011. GCN5L2 HAT assay, ThioGlo1 CoA-SH fluorescence. Potency, µM (top dose mostly 58.9 µM), without a hit: top-dose activity change, negative = inhibition, hits mostly inhibitors
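ThioGlo1-coupled HAT assay: 20nM GCN5L2, 70uM acetyl-CoA, 75uM H3(1-25) peptide, pH 7.5. Fluorescence read at 340/540nm at start and after 20 min at room temperature.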
RGS4 inhibitor – Inhibitors of Regulator of G Protein Signaling (RGS) 4: qHTS; Regulator of G-protein signaling 4 (Homo sapiens), P49798; Potency, µM (series often up to 114 µM), without a hit: top-dose activity change, negative = inhibition, most hits filed as inhibitors; 390,000 tested, 0.039% active; AID 504845, 2011; Transcreener GDP fluorescence polarization, RGS4-accelerated GTP hydrolysis; further: nearly all actives have a fitted effect of over 75% in size
Target sequence (P49798 whole entry, looked up): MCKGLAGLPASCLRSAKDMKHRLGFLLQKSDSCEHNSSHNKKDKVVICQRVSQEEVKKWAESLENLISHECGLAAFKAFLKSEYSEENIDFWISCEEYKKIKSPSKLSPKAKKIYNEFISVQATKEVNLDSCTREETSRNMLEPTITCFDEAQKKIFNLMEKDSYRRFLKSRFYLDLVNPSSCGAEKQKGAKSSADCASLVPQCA
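MLSMR compounds (23 nl, pin-transferred) preincubated 10 min at room temperature with a 500nM (2x) first reagent, then RGS4 at 900nM (2x) plus Transcreener GDP mix added; fluorescence polarization (620/688 nm) read before and after 90 min at 30 °C.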
BLM helicase inh – qHTS Assay for Inhibitors of Bloom's syndrome helicase (BLM); Potency, µM (highest dose often 56.1 µM), for the others: at the top dose activity change, negative = inhibition, hits mostly inhibitors; recombinant BLM DNA unwinding, fluorescence dequenching; AID 2528, 2010; 350,000 tested, 0.2% active;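 further: plate controls were vehicle for no effect and no enzyme for full effect; nearly all actives have a fitted effect of over 35% in size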
RECQ1 inh-1 – qHTS Assay for Inhibitors of RecQ-Like Dna Helicase 1 (RECQ1). RECQ1 DNA unwinding, red fluorescence kinetic read. Potency, µM (top dose mostly 57.3 µM), for the others: at the top dose activity, negative = inhibition, hits mostly inhibitors. 240,000 tested, 0.54% active. AID 2549, 2010;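 further: plate controls were vehicle for no effect and no enzyme for full effect; nearly all actives have a fitted effect of over 30% in size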
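RECQ1T1 50 nM; forked duplex (20 bp + 30-nt ss tails) 200 nM, ATP 2 mM final; pH 8.0, 2 mM MgCl2, 2.5 ug/ml poly(dI-dC); 15 min compound preincubation; discontinuous kinetic read over 2 h at RT.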
RECQ1 inh conf – Confirmation qHTS Assay for Inhibitors of RecQ-Like Dna Helicase 1 (RECQ1); shares compounds with RECQ1 inh-1; RECQ1 helicase DNA unwinding, fluorescence; Potency, µM (titrated, usually from 229 µM), inactives show at the highest dose activity change, negative = inhibition, hits mostly inhibitors; 610 tested, 28% active; further: nearly all actives have a fitted effect of over 45% in size
ADP FP counter – Counterscreen for RECQ1 Inhibitors: ADP Fluorescence Polarization Displacement Assay; shares compounds with RECQ1 inh-1; 530 tested, 27% active; AID 2711, 2010; ADP fluorescence polarization displacement counterscreen; Potency, µM (top dose mostly 228 µM), without a hit: top-dose activity change, negative = inhibition, usual class: inhibitors; further: nearly all actives have a fitted effect of over 45% in size
RECQ1 inh-2 – Confirmation qHTS Assay for Inhibitors of RecQ-Like Dna Helicase 1 (RECQ1) - Round 2 Cherry Picks | shares compounds with RECQ1 inh-1 | recombinant RECQ1 DNA unwinding, red fluorescence | Potency, µM (titrated, usually from 119 µM), without a hit: at the top dose activity, negative = inhibition, most hits filed as inhibitors | 1,100 tested, 15% active | AID 504841, 2011; further: nearly all actives have a fitted effect of over 50% in size
Starred values were filed as active, the others as inactive; i = inactive; ? = inconclusive; / = no result given; [ ] = remark or other dose. The call rests on the fitted dose curve; in most records, active means well fitted curve in the direction sought with a large enough effect; inconclusive means small, poorly fitted or top-dose-only effect, or another doubt; inactive means no such curve, though single readings can be large; an effect the other way counts as inactive or inconclusive. Unless noted, on the % scale 0 is the no-effect control and ±100 the full control effect; potency means the concentration at half of the fitted maximal effect.

SMILES	TDP1 block	APEX1 inh	KAT2A inh	RGS4 inhibitor	BLM helicase inh	RECQ1 inh-1	RECQ1 inh conf	ADP FP counter	others
Oc1ccc(/C=C/c2ccccc2)c2cccnc12	1%	/	/	/	/	/	/	/
Brc1ccccc1CN1CCC(N2CCCCC2)CC1	-4%	-4%	-3%	7%	-5%	?	/	/	RECQ1 inh-2=-2%
O=C(O)c1ccccc1NC(=S)NC(=O)c1sc2ccccc2c1Cl	3%	1%	-15%	?	1%	0%	/	/
CCCCN(C(=O)Cn1ncc(Cl)c(Cl)c1=O)c1c(N)n(CC(C)C)c(=O)[nH]c1=O	3%	-5%	?	-10%[11.4 µM]	-18%	28µM*	/	/	RECQ1 inh-2=?
O=C(O)CC(SCC(=O)Nc1ccc(S(=O)(=O)N2CCCC2)cc1)C(=O)O (stereo not drawn)	0%	-7%	3%	-37%	1%	i	2%	-9%
CC1=CCC2C(=O)N(C(C)c3ccccc3)C(=O)C2C1 (stereo not drawn)	2%	9%	-7%	22%	0%	-14%	/	/
O=C(O)c1ccc(OCc2cn3ccccc3n2)cc1	/	-8%	-27%	23%	-1%	i	/	/
O=C(c1ccc([N+](=O)[O-])cc1)N1CCN(C(=O)c2ccco2)CC1	-1%	1%	-4%	29%	2%	28%	/	/
COc1ccc(C(=O)O)c(O)c1OC	/	-16%	0%	/	4%	-3%	/	/
CCCCn1c(Cl)nc2c1c(=O)n(C)c(=O)n2C	-1%	-3%	2%	-9%	1%	?	/	/	RECQ1 inh-2=-8%
N#Cc1c(-c2ccc(-c3ccccc3)cc2)no[n+]1[O-]	/	-7%	/	/	/	/	/	/
O=C1c2ccccc2C(=O)N1c1ccc(O)cc1	1%	/	/	13%	/	/	/	/
